Compounds with a hit are over-represented: about 17% of the library has one in this group of screens.
HepG2 tox: counter-screen for TGF-b inhibitors: cytotoxicity in HepG2 cells | HepG2 CAGA-GFP viability, ATP luminescence, 18 h | 410,000 tested, 0.76% active | AID 588856 | Potency, µM (titrated, usually from 46.1 µM), for inactives: top-dose activity change, negative = cytotoxicity, hits mostly cytotoxic
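HepG2 CAGA-GFP cells (1000/well, DMEM with 1% FBS) received compound, then TGF-beta at 500 pg/mL final, and were incubated 18 hours at 37 degrees C. Viability was read by CellTiter-Glo luminescence. Media-only wells were set as complete cell-killing and DMSO as no toxicity.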
ATXN2 expr inh: reduces ATXN2 reporter expression in HEK-293 cells; 360,000 tested, 0.72% active; HEK-293 ATXN2-luciferase reporter, luminescence, 24 h; Potency, µM (highest dose often 57 µM), without a hit: at the highest dose activity change, negative = inhibition, actives largely listed as inhibitors; AID 1745845; note: % is set by controls: 0 for no effect and ±100 for the full control effect; nearly all actives have a fitted effect of over 55% in size
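qHTS (up to 57 uM final) was run with 24 h compound exposure of reporter cells at 37 °C. Each well was multiplexed: SteadyGlo luminescence measured ATXN2-luciferase expression after a fluorogenic Gly-Phe-AFC viability readout (25 uM final).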
DT40 TDP1 CPT: DT40-hTDP1 cell growth loss with CPT | 420,000 tested, 12% active | Potency, µM (titrated, usually from 46.2 µM), inactives show top-dose activity change, negative = growth inhibition, most hits filed as inhibitors | AID 686979 | chicken DT40 Tdp1-/-;hTDP1 cells + 20 nM CPT, ATP luminescence, 48 h; note: % is set by controls: 0 for no effect and ±100 for the full control effect; nearly all actives have a fitted effect of over 55% in size
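Chicken DT40 Tdp1-/- cells complemented with human TDP1, 400 cells/well, exposed to compounds plus 20 nM camptothecin for at least 48 h at 37 C; viability read as ATP content by CellTiter-Glo luminescence.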
DT40 TDP1 no CPT: qHTS for Inhibitors of human tyrosyl-DNA phosphodiesterase 1 (TDP1): qHTS in cells in absence of CPT; DT40 Tdp1-/- hTDP1 cells, no CPT, ATP luminescence, 48 h; Potency, µM (doses to about 46.2 µM), for inactives: top-dose activity change, negative = growth inhibition, actives largely listed as inhibitors; 420,000 tested, 15% active; AID 686978, 2013; note: % is set by controls: 0 for no effect and ±100 for the full control effect; nearly all actives have a fitted effect of over 55% in size
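Luminescent ATP content (CellTiter-Glo) served as the growth readout. Knockout chicken DT40 cells expressing human TDP1 were exposed to compounds without camptothecin for a minimum 48 hr at 37 °C.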
S2 tox: reduces viability in counter-screen for ATXN expression inhibitors; AID 651635; S2 cells (HEK-293 line with an ATXN2-luciferase reporter) viability, CellTiter-Fluor protease fluorescence, 24 h; 400,000 tested, 0.49% active; Potency, µM (highest dose often 56.7 µM), actives largely listed as cytotoxic; note: nearly all actives have a fitted effect of over 40% in size
TGFb SMAD3 inh: inhibitors of TGF-b signaling. HepG2 CAGA-GFP TGF-b/SMAD3 reporter, GFP fluorescence, 18 h; TGF-beta stimulated, 500 pg/mL final. Potency, µM (top dose mostly 46.1 µM), for the others: at the top dose activity, negative = inhibition, actives largely listed as inhibitors. 410,000 tested, 1.2% active; note: % is set by controls: 0 for no effect and ±100 for the full control effect; nearly all actives have a fitted effect of over 65% in size
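Using HEPG2 CAGA-GFP reporter cells at 1000 cells/well, we pinned test compounds, stimulated with recombinant TGF-beta (500 pg/mL final) and measured total well GFP after 18 h.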
* hit, by the source's call; i = inactive; ? = inconclusive; . = no result shown; ! = repeats disagree; [ ] = dose if it differs, or a comment. Calls come from the whole dose curve; as a rule, active = well fitted curve in the direction sought with a large enough effect; inconclusive = small, poorly fitted or top-dose-only effect, or another doubt; inactive = no such curve, though single readings can be large; an effect the other way counts as inactive or inconclusive. Potency is the fitted concentration of half-maximal effect.

SMILES	HepG2 tox	ATXN2 expr inh	DT40 TDP1 CPT	DT40 TDP1 no CPT	S2 tox	TGFb SMAD3 inh
Nc1nc(-c2cc(O)ccc2[N+](=O)[O-])cc(-c2ccccc2)c1[N+](=O)[O-]	-31%	-32%	7.3µM*	8.2µM*	i	20%
CCCN1C(=O)SC(CC(=O)Nc2cccc3ccccc23)C1=O (centres undefined)	20%	40%	16µM*	16µM*	?	-4%
COc1ccc(NC(=O)C(=O)c2cc(C)n(-c3ccc(C)cc3)c2C)cc1Cl	-38%	-23%	?	8.2µM*	i	?
CCc1ccccc1NC(=O)C1(S(=O)(=O)c2ccc(C)cc2)CC1	-2%	-16%	-18%	-16%	i	8%
COC(=O)c1c(NC(=O)c2ccc(C)o2)sc2c1CCCCC2	3%	77%	?	?	i	17%
CCN(CC)S(=O)(=O)c1ccc2c(c1)N(CC(=O)N1CCN(c3cccc(Cl)c3)CC1)C(=O)CO2	-30%	-10%	16µM*	?	?	?
Cc1ccc(C2CC(=O)Nc3cc4c(cc32)OCCO4)cc1Br (centres undefined)	-38%	-18%	18µM*	16µM*	i	13µM*
COc1cccc(C(O)c2nc(/C=C/c3ccc(C(F)(F)F)cc3)cs2)c1 (centres undefined)	-93%	0%	?	?	i	?
Cc1csc(C(C)N(C)C(=O)c2cnn(-c3nccc(-c4cc(C)sc4C)n3)c2C)n1 (centres undefined)	.	.	-6%[9.04 µM]	?	i	.
Cc1c(C)n(Cc2ccccc2)c2ccc(C(=O)NCc3ccccc3F)cc12	-17%	.	18µM*	18µM*	.	0%
Cc1ccc(-n2cc(-c3ccccc3)c3c(N4CCC(C)CC4)ncnc32)cc1Cl	-2%	.	1%	-12%	.	-2%
Cc1ccccc1S(=O)(=O)N1C[C@H]2[C@H]3C(=O)N(c4ccccc4)C(=O)[C@H]3CC(=O)[C@H]2[C@@H]1c1ccc(Cl)cc1	-2%	1%	-5%	0%	i	1%
Cc1cc(C)cc(NC(=S)/C(=C(\[O-])c2ccc(Cl)s2)[n+]2cccc(C)c2)c1	-2%	-20%	18µM*	21µM*	i	-32%
CCN(CCC(=O)Nc1ccc(Br)c(C)c1)Cc1ccccc1	-24%	-18%	?	29µM*	i	-10%
CC1(C(=O)NC2CCCC2)CCN1C(=O)Cc1ccc(-c2ccccc2)cc1 (centres undefined)	-25%	-38%	16µM*	23µM*	i	-11%
O=C(Cn1ncc2c1-c1ccccc1OC2)Nc1nc2ccccc2s1	2%	10%	-25%	-15%	i	2%
CC1(C)CC(=O)C2=C(C1)NC(Nc1nc3ccccc3o1)=NC2c1cccc(O)c1 (centres undefined)	-38%	.	7%	?	.	?
CC(C)C1C(=O)N(Cc2cn(Cc3ccco3)nn2)CCS(=O)(=O)N1Cc1ccc(-c2ccccc2)cc1 (centres undefined)	-34%	?	?	18µM*	?	?
c1ccc(Nc2c(-c3ccco3)nc3ccccn23)cc1	-38%	3%	?	23µM*	i	0%
CCCCNC(=O)C1(C)CCN1C(=O)c1cc(-c2cccs2)oc1C (centres undefined)	-54%	-24%	1.6µM*	3.7µM*	i	?
O=C(NCC1CCCO1)C(c1cccs1)N(C(=O)c1ccc(-c2ccccc2)[nH]1)C1CCCC1 (centres undefined)	2%	-21%	-27%	?	?	-46%
CC(=O)N1CCc2c(sc(NC(=O)CSc3ccc(F)cc3)c2-c2nc3ccccc3s2)C1	-20%	.	12µM*	9.2µM*	.	?
COc1ccc(CNC(=O)CCC(=O)Nc2ccc(Cl)cc2)cc1	-2%	-7%	0%	8%	?	6%
COc1ccc(/C=C(/NC(=O)c2ccccc2OC)C(=O)Nc2ccc(C(=O)O)cc2)cc1	-35%	5%	18%	-6%	i	0%
Cc1ccc(NC(=O)c2ccc(OC(=O)COc3ccc(Cl)cc3C)cc2)cc1	-6%	59%	3%	11%	i	-6%
SMILES	HepG2 tox	ATXN2 expr inh	DT40 TDP1 CPT	DT40 TDP1 no CPT	S2 tox	TGFb SMAD3 inh
CCS(=O)(=O)N1CCC(c2nc(-c3ccc(C)cc3)no2)CC1	-3%	31%	29µM*	15µM*	i	-2%
Cc1ccc(-c2cc(-c3ccc(F)cc3)nc(N)c2C#N)o1	-13%	-8%	?	18µM*	i	8%
CC(C)CC1C2C(=O)N(c3ccccc3)C(=O)C2ON1c1ccccc1 (centres undefined)	2%	.	15%	0%	i	1%
COc1ccc(NC(=O)CN2C(=O)c3ccccc3S2(=O)=O)cc1OC	-12%	3%	1%	1%	i	-14%
CC(C)CC(N)c1csc(Nc2ccc(C(=O)NCCO)cc2)n1 (centres undefined)	-6%	0%	?	?	i	1%
CC1CCCN(C(=O)c2ccc3c(=O)n4nc(Nc5ccccc5)sc4nc3c2)C1 (centres undefined)	0%	.	-41%	?	i	-3%
O=C(CSc1c2c(nc3cc(Cl)ccc13)CCCC2)NCc1ccccc1Cl	-28%	.	18µM*	15µM*	.	?
Cc1cccc(NC(=S)N/N=C/c2cccc(O)c2)c1C	-17%	-13%	2.6µM*	2.6µM*	i	?
CN(C)C(=O)c1cc(-c2ccccc2)no1	4%	18%	-1%	-5%	i	7%
Cc1cccc(C)c1N/C=C/c1onc(C)c1[N+](=O)[O-]	2%	-8%	-17%	-21%	i	18%
COC(=O)c1scc(C)c1S(=O)(=O)Nc1ccc(C)cc1	-9%	33%	-23%	?	.	-25%
COc1cccc(CNC(=O)CCCc2cn(C)c3ccccc23)c1	-18%	1%	0%	5%	i	-13%
COc1cccc(N2CCN(CC(=O)Nc3ccccc3C(=O)NCCc3ccccc3)CC2)c1	-12%	?	21µM*	18µM*	i	5%
CC1CCN(c2nc3ccccc3nc2C(F)(F)F)CC1	3%	13%	-17%	-9%	i	-23%

High-throughput results as filed in PubChem BioAssay.
